Reference: PubChem BioAssay (Tox21)
Results filed as inconclusive are left out. Entries that show only a call come without a potency. The source made the active and inactive calls. Unless noted, calls follow the shape of the dose curve; as a rule, active = well fitted curve in the direction sought with a large enough effect in the repeat runs; inconclusive = weak or mixed curves; inactive = no such curve, though single readings can be large; an effect the other way counts as inactive or inconclusive.

Experiments:
[1] = qHTS assay to identify small molecule antagonists of the androgen receptor (AR) signaling pathway using the MDA cell line in the presence of 0.5 nM R1881 - cell viability counter screen (AID 1259242); also: nearly all actives have a fitted effect of over 45% in size
Outline: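 Live-cell protease activity was measured by CellTiter-Fluor fluorescence after 30 min. Before that, MDA-kb2 MMTV-luciferase cells had 16 hr at 37C without CO2, exposed to test compounds and 0.5 nM R1881 final.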

[2] = target: Estrogen receptor (Homo sapiens) (UniProt P03372); experiment: qHTS assay to identify small molecule antagonists of the estrogen receptor alpha (ER-alpha) signaling pathway using the BG1 cell line in the presence of 0.1 nM 17-beta-estradiol (AID 1259244); also: nearly all actives have a fitted effect of over 50% in size
Chain of Estrogen receptor (Homo sapiens) (P03372 whole entry, looked up): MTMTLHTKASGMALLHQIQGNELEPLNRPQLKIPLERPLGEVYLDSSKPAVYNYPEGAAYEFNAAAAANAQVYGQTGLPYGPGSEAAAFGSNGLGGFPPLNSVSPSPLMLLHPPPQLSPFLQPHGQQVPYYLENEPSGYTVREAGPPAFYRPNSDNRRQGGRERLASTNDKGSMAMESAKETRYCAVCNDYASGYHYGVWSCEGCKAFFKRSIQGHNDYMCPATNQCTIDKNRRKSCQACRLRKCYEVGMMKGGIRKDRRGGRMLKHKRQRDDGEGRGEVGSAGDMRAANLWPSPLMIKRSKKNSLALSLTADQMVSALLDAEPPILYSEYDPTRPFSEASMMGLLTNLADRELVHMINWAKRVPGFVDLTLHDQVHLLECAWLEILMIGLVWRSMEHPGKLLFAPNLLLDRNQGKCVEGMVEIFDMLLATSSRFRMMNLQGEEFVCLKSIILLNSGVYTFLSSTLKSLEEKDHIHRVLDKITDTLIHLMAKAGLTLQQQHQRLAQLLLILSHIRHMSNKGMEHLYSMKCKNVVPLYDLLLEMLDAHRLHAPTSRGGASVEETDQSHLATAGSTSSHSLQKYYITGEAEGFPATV
Outline: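 Luciferase luminescence (ONE-Glo, 30 min at room temperature) was read after 22 hr at 37C exposure to compounds plus 17beta-estradiol at 0.1 nM final. Cells were VM7Luc4E2 with endogenous ER-alpha and an ERE-driven luciferase, pre-cultured 5 days in hormone-depleted medium.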

[3] = qHTS assay to identify small molecule HDAC inhibitors (AID 1259364); also: top concentration of the series differs between compounds; nearly all actives have a fitted effect of over 45% in size
Outline: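 Luminescence read after 30 min room-temperature HDAC-Glo incubation measures cellular class I/II HDAC activity. Compounds were applied for 2 hr at 37 C to HCT-116 wild-type cells seeded the day before.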

[4] = qHTS assay to identify small molecule HDAC inhibitors - cell viability counter screen (AID 1259365); also: series mostly up to about 92 µM; nearly all actives have a fitted effect of over 50% in size
Outline: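 Wild-type HCT-116 cells were seeded at 1,500 per well, incubated overnight at 37 C, then exposed to compounds in DMSO for 2hr. Viability was read by CellTiter-Glo luminescence after 30min at room temperature.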

[5] = qHTS assay to identify small molecule agonists of the sonic hedgehog signaling (Shh) pathway - cell viability counter screen (AID 1259366); also: nearly all actives have a fitted effect of over 50% in size; also: potency is read from the fitted curve at half-maximal effect
Outline: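 NIH/3T3-derived 3T3 Gli1-Luc cells (stable Gli1-responsive firefly luciferase reporter) were seeded, rested 4 hr at 37 C/5% CO2, then exposed to compounds in DMSO for 24 hr; viability was read by CellTiter-Fluor fluorescence in the same wells.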

[6] = qHTS assay to identify small molecule antagonists of the sonic hedgehog signaling (Shh) pathway - cell viability counter screen (AID 1259367); also: nearly all actives have a fitted effect of over 55% in size; also: potency is read from the fitted curve at half-maximal effect
Outline: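 Tox21 library chemicals were tested on a Gli1-Luc NIH/3T3 clone (2,000 cells/well) stimulated by conditioned medium; viability was quantified as fluorescence from CellTiter-Fluor reagent added at 23 hr.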

[7] = qHTS assay to identify small molecule agonists of the sonic hedgehog signaling (Shh) pathway (AID 1259368; calls by dose curve; also: series mostly up to about 92 µM; nearly all actives have a fitted effect of over 15% in size)
Outline: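 Luminescence was read after 30 min at room temperature with luciferase reagent. Before that, 3T3Gli1-Luc cells (NIH/3T3 clone, stable Gli1-Luc reporter; 2,000/well) were exposed to compounds for 24 hr at 37C, 5% CO2, compounds being added 4 hr post-plating.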

[8] = qHTS assay to identify small molecule antagonists of the sonic hedgehog signaling (Shh) pathway (AID 1259369; calls by dose curve; also: nearly all actives have a fitted effect of over 45% in size; also: potency is read from the fitted curve at half-maximal effect)
Outline: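 Antagonist mode: compound added to 3T3 Gli1-Luc cells followed by conditioned-medium stimulation, 24 h at 37 C, 5% CO2. Inhibition taken as loss of Gli1-driven luciferase luminescence.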

[9] = qHTS assay to identify small molecule agonists of the androgen receptor (AR) signaling pathway in the presence of an antagonist - cell viability counter screen (AID 1259379); also: nearly all actives have a fitted effect of over 25% in size; also: potency is read from the fitted curve at half-maximal effect
Outline: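 Cytotoxicity counter-screen run in the same wells as the nilutamide-challenged (3.0 µM final) AR agonist assay in MDA-kb2 cells. Compounds tested at 15 concentrations for 16 h, 37 °C without CO2; CellTiter-Fluor fluorescence read.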

[10] = qHTS assay to identify small molecule agonists of the estrogen receptor beta (ER-beta) signaling pathway - cell viability counter screen (AID 1259380); also: nearly all actives have a fitted effect of over 30% in size
Outline: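 Cell viability counter screen: CellTiter-Glo luminescence (30 min, room temperature) measured in the same wells as the beta-lactamase readout, after 16 hr compound exposure at 37C of ER-beta-bla HEK293T cells in 2% charcoal-stripped FBS medium.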

[11] = qHTS assay to identify small molecule antagonists of the estrogen receptor beta (ER-beta) signaling pathway - cell viability counter screen (AID 1259382); also: series mostly up to about 92 µM; nearly all actives have a fitted effect of over 55% in size
Outline: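 Cytotoxicity was measured in the same wells by CellTiter-Glo luminescence after 30 min at room temperature. Cells were ER-beta-bla HEK293T in charcoal-stripped serum, given compound together with 1 nM E2 and incubated 16 h at 37C.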

[12] = target: Estrogen receptor (Homo sapiens) (UniProt P03372); experiment: qHTS assay to identify small molecule agonists of the estrogen receptor alpha (ER-alpha) signaling pathway in the presence of an antagonist (AID 1259383; calls by dose curve; also: top concentration of the series differs between compounds; nearly all actives have a fitted effect of over 15% in size)
Outline: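 Agonist-mode confirmation run in the presence of 10.0nM (final) ICI-182,780 antagonist. The reporter was ERE-driven luciferase in VM7Luc4E2 cells, grown in charcoal-stripped serum. Cells were exposed to 15-concentration compound series for 22hr, then ONE-Glo luminescence was read.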

[13] = qHTS assay to identify small molecule agonists or antagonists of the thyroid stimulating hormone receptor (TSHR) signaling pathway - wild type cell line counter screen (AID 1259384; calls by dose curve)
Outline: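 Wild-type Hek293 cells, 800/well, 18 h at 37C, then compound with Ro20-1724 for 30 min RT. cAMP by HTRF (cAMP-d2/anti-cAMP cryptate), 1 h RT, fluorescence read. 15 concentrations, triplicates.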

[14] = target: Estrogen receptor beta (Homo sapiens) (UniProt Q92731); experiment: qHTS assay to identify small molecule agonists of the estrogen receptor beta (ER-beta) signaling pathway (AID 1259377; active = well fitted activation curve with a large enough effect in the signal ratio in the repeat runs, not every such curve was filed as active; the % refers to the signal ratio)
Chain of Estrogen receptor beta (Homo sapiens) (Q92731 whole entry, looked up): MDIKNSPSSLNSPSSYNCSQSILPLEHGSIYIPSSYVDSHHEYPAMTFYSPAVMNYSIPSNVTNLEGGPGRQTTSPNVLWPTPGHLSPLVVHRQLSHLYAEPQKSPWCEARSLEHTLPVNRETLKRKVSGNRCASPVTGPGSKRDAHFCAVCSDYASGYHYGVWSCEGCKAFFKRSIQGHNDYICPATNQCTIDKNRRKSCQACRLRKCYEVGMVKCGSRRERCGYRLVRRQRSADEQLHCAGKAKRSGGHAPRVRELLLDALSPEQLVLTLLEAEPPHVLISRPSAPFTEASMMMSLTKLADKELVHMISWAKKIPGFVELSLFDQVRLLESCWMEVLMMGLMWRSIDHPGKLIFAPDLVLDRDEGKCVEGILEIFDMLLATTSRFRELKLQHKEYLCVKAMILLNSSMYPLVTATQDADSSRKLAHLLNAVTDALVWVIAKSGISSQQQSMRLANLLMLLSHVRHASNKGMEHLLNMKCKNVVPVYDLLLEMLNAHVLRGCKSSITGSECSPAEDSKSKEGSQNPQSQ
Outline: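 ER-beta-UAS-bla HEK293T (GripTite) cells carrying a UAS-driven beta-lactamase reporter, in medium with 2% charcoal-stripped FBS, were exposed to compounds for 16 hr at 37C; LiveBLAzer B/G FRET substrate was then added and fluorescence read after 2 hours at room temperature.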

[15] = target: Estrogen receptor beta (Homo sapiens) (UniProt Q92731); experiment: qHTS assay to identify small molecule antagonists of the estrogen receptor beta (ER-beta) signaling pathway (AID 1259378; active = well fitted inhibition curve with a large enough effect in the signal ratio in the repeat runs, not every such curve was filed as active; the % refers to the signal ratio)
Outline: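 ER-beta-UAS-bla HEK293T cells in 2% charcoal-stripped FBS medium treated with compound plus 1nM final 17-beta-estradiol for 16 hr at 37C. Beta-lactamase reporter read by FRET substrate fluorescence after 2 hours at room temperature.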

[16] = target: Thyrotropin receptor (Homo sapiens) (UniProt P16473); experiment: qHTS assay to identify small molecule antagonists of the thyroid stimulating hormone receptor (TSHR) signaling pathway (AID 1259385; calls by dose curve; also: nearly all actives have a fitted effect of over 20% in size)
Chain of Thyrotropin receptor (Homo sapiens) (P16473 whole entry, looked up): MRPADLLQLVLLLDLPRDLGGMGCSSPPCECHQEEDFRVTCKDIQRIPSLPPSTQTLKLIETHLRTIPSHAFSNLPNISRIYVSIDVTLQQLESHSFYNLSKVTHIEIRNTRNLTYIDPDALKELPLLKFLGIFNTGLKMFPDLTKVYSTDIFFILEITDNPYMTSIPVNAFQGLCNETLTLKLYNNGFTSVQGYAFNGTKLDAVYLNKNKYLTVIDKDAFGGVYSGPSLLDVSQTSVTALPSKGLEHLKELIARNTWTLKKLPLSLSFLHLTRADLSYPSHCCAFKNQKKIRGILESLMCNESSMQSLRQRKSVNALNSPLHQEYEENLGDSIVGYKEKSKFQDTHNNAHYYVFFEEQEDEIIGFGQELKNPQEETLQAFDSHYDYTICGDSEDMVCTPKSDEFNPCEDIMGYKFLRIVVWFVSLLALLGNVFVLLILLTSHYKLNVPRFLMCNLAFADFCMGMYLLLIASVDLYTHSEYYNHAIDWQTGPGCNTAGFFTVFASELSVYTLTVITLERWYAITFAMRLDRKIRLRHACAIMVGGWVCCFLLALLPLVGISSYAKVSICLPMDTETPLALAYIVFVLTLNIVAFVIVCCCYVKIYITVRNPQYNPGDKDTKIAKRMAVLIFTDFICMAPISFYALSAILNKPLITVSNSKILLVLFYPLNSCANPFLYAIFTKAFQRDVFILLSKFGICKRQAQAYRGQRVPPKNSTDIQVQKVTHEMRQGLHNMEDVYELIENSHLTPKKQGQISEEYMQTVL
Outline: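 TSHR-HEK293 cells (800/well) plated 18 h, then compounds with Ro20-1724 and TSH at 1.5 ng/mL final, 30 min at room temperature. cAMP quantified by HTRF (cAMP-d2/anti-cAMP-cryptate, 1 h); 15 concentrations in triplicate.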

[17] = qHTS assay to identify small molecule phospholipidosis (PLD) inducers (AID 1259344; active = well fitted curve in the direction sought with a large enough effect; an effect the other way counts as inactive or inconclusive)
Outline: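 Image-based: LipidTOX Red pit count/intensity per well and per cell; HepG2, 24 h compound at 37 C, PFA fixation, Hoechst counterstain.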

[18] = target: Androgen receptor (Homo sapiens) (UniProt P10275); experiment: qHTS assay to identify small molecule antagonists of the androgen receptor (AR) signaling pathway using the MDA cell line in the presence of 0.5 nM R1881 (AID 1259243); also: nearly all actives have a fitted effect of over 50% in size
Chain of Androgen receptor (Homo sapiens) (P10275 whole entry, looked up): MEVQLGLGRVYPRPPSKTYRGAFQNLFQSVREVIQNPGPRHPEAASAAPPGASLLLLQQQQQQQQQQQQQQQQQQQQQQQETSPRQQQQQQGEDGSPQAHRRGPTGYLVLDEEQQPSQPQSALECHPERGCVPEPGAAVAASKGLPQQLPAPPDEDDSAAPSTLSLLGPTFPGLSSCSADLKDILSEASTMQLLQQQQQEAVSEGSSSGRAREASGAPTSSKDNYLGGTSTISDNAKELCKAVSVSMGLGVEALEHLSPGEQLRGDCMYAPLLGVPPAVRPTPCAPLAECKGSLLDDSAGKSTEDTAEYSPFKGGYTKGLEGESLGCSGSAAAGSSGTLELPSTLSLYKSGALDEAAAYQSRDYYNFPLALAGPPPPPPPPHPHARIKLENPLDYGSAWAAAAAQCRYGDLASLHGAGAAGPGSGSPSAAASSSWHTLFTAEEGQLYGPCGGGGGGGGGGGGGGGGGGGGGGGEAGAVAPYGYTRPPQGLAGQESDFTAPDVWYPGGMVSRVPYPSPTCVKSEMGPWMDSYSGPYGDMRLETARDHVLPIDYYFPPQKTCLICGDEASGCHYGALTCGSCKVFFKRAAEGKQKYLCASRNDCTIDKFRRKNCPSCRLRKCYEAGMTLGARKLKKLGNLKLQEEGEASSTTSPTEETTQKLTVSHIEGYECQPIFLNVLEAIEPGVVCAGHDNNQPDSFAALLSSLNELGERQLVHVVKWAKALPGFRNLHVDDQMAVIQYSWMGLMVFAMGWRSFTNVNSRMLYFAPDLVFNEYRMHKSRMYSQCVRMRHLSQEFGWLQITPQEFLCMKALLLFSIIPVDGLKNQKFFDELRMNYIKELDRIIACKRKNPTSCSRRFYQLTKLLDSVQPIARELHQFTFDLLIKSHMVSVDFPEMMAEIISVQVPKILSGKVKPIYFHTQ
Outline: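 Luminescent reporter readout (ONE-Glo, 30 min, room temperature) after 16 hr co-treatment of MDA-kb2 cells with test compounds and 0.5 nM R1881 final, at 37C without CO2. The MMTV-driven luciferase responds to both AR and GR.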

[19] = target: Androgen receptor (Homo sapiens) (UniProt P10275); experiment: qHTS assay to identify small molecule agonists of the androgen receptor (AR) signaling pathway in the presence of an antagonist (AID 1259381; calls by dose curve; also: nearly all actives have a fitted effect of over 15% in size)
Outline: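 Agonist-mode confirmation run against 3.0 uM final nilutamide: compounds titrated at 15 concentrations onto MDA-kb2 MMTV-luciferase reporter cells. Luminescence measured with ONE-Glo following 16 hr incubation, 37C, 0% CO2.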

SMILES	outcome [1]	outcome [2]	Potency [3]	outcome [4]	Potency [5]	Potency [6]	outcome [7]	Potency [8]	Potency [9]	Potency [10]	outcome [11]	outcome [12]	outcome [13]	Potency [14]	Potency [15]	outcome [16]	outcome [17]	Potency [18]	Potency [19]
FB(F)F	inactive	inactive	inactive	inactive	inactive	inactive	inactive	inactive	inactive	inactive	inactive	inactive	inactive	–	–	–	–	–	–
O=C(O)CC(C(=O)O)S(=O)(=O)O (stereo not drawn)	inactive	inactive	inactive	inactive	inactive	inactive	inactive	30.6 µM (active)	inactive	inactive	inactive	inactive	inactive	–	–	–	–	–	–
C=COCC1CCC(COC=C)CC1 (stereo not drawn)	inactive	inactive	inactive	inactive	inactive	inactive	inactive	inactive	inactive	inactive	inactive	inactive	inactive	inactive	inactive	inactive	–	–	–
CCC(C)(CCCC(C)C)OC(C)=O (stereo not drawn)	–	inactive	inactive	inactive	inactive	inactive	inactive	–	inactive	–	inactive	inactive	inactive	inactive	inactive	–	–	–	–
CC(C)CCCO	inactive	inactive	inactive	inactive	inactive	inactive	inactive	inactive	inactive	–	inactive	inactive	inactive	inactive	inactive	inactive	–	–	–
CCCCOCCOC(=O)CCCCCCCCC(=O)OCCOCCCC	inactive	–	inactive	inactive	inactive	–	inactive	30.6 µM (active)	inactive	inactive	inactive	–	inactive	inactive	inactive	inactive	–	–	–
Nc1ccn([C@@H]2O[C@H](CO)[C@@H](O)C2(F)F)c(=O)n1	–	–	inactive	inactive	inactive	inactive	inactive	inactive	inactive	–	inactive	inactive	inactive	inactive	–	inactive	inactive	–	–
CC1=NN(c2cc(S(=O)(=O)O)ccc2Cl)C(=O)C1N=Nc1ccccc1 (stereo not drawn)	–	inactive	inactive	inactive	13.7 µM (active)	27.3 µM (active)	inactive	–	27.3 µM (active)	inactive	inactive	inactive	inactive	inactive	inactive	–	–	–	–
COc1ccc2cc1Oc1cc3c(cc1OC)CC[N+](C)(C)[C@H]3Cc1ccc(cc1)Oc1c(OC)c(OC)cc3c1[C@@H](C2)[N+](C)(C)CC3	inactive	inactive	inactive	inactive	inactive	inactive	inactive	inactive	inactive	inactive	inactive	inactive	inactive	–	–	inactive	inactive	–	–
CCOC(=O)COc1cc(-n2ncc(C(F)(F)F)c(C)c2=O)c(F)cc1Cl	inactive	–	inactive	inactive	inactive	inactive	inactive	inactive	inactive	inactive	inactive	inactive	inactive	inactive	inactive	inactive	–	inactive	inactive
CCCC(C)C(=O)OCC (stereo not drawn)	inactive	inactive	inactive	inactive	inactive	inactive	inactive	inactive	inactive	inactive	inactive	inactive	inactive	–	–	inactive	–	–	–
Nc1ccccn1	inactive	–	inactive	inactive	inactive	inactive	inactive	inactive	inactive	inactive	inactive	–	inactive	–	–	–	–	–	–
CO[Si](C)(OC)c1ccccc1	–	inactive	inactive	inactive	inactive	inactive	inactive	inactive	inactive	inactive	inactive	inactive	inactive	–	–	inactive	–	–	–
Nc1ccn([C@@H]2O[C@H](CO)[C@@H](O)[C@@H]2O)c(=O)n1	–	inactive	inactive	inactive	inactive	inactive	inactive	–	inactive	inactive	inactive	inactive	–	–	–	–	–	–	–
C[N+](C)(CCOc1ccccc1)Cc1cccs1	inactive	–	inactive	inactive	inactive	inactive	inactive	inactive	inactive	inactive	inactive	–	inactive	inactive	inactive	–	inactive	inactive	inactive
CC1=CC(=O)[C@H]2C[C@@H]1C2(C)C	inactive	inactive	inactive	inactive	inactive	inactive	inactive	inactive	inactive	inactive	inactive	inactive	–	inactive	inactive	–	–	–	–
